From the supplement of paper PMC6555819 come the findings set out here.

What all share (test): PBM binding z-score (relative to random genomic background probes); higher = stronger binding; sequences stand for … in GC…GCGATTGACAGCGTAGAATGAAGG
Assay [1] concerns RARb homodimer (NR concentration 270 nM). Put shortly: (§1)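 Antibodies against each partner of ligand-free nuclear receptor dimers (one per run) detected binding on custom Agilent 4×180K protein-binding microarrays after 1 h incubation. The double-stranded probes had 34-nt variable regions carrying direct-repeat seeds, single-nucleotide variants, half-site ablations and random human genomic background sequences. Binding z-scores, from regression-normalized fluorescence, use the random background probes as reference.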

Assay [2] relates to RARg:RXRa (NR concentration 270 nM, RXRa partner concentration 90 nM). Put shortly: as §1
For assay [3], the system named is RARg homodimer (NR concentration 270 nM). Put shortly:
as §1

Assay [4] relates to RXRa DBDmut IVT, anti-RXR (DBD mutation: RXRa K156A/R161A, NR concentration 90 nM). Put shortly: as §1
Assay [5] relates to RXRa homodimer (NR concentration 180 nM). Put shortly:
as §1

Assay [6] relates to THRa:RXRa (NR concentration 90 nM, RXRa partner concentration 90 nM). Put shortly: as §1
Assay [7] has as its system THRa homodimer (NR concentration 90 nM). Put shortly:
as §1

The test system of assay [8] is VDR homodimer (NR concentration 270 nM). Put shortly: as §1

CAAACTAGGTCAAAGGTCAATGTCGAGCCAACCA: the PBM binding z-score was determined as 5.2 in assay [1]; 8.62 in assay [2]; 7.28 in assay [3]; 3.16 in assay [4]; 9.99 in assay [5]; 4.71 in assay [6]. Further, the PBM binding z-score stood at 1.71 in assay [7] and 3.03 in assay [8].

For CGAACTAGGTCAAGGAGAGTGAATCTCCGCACGC, the PBM binding z-score in assay [1] was 2.9; in assay [2], 3.91; in assay [3] it was 4.76; in assay [4], 1.44; in assay [5], 2.85; in assay [6], 2.28. Moreover, the PBM binding z-score is 0.799 in assay [7] and -0.00315 in assay [8].

Consider TAGCCTAGGTCATTCAGGGCCCAGTATAGAAAGC, for which the PBM binding z-score in assay [1] amounted to 2.54; in assay [2] it was 3.96; in assay [3], 4.34; in assay [4] it was 1.96; in assay [5] it was 3.13; in assay [6], 3.47. Further, the results for the PBM binding z-score in assay [7] and in assay [8] were 0.59 and 1.54, respectively.

As for CCTCGGAGGACAACAGAAGGTCAGAGCTGCCAGA, the PBM binding z-score in assay [1] turned out to be 3.55; in assay [2], 3.3; in assay [3], 3.27; in assay [4] it was 0.274; in assay [5], 1.54; in assay [6] it was 2.36. The values for the PBM binding z-score in assay [7] and in assay [8] were 0.481 and 0.506, respectively.

Consider CAGACTAGGTCAGGGCCAGTATAGGAGGAACGTT, for which the PBM binding z-score was 2.28 in assay [1]; 2.67 in assay [2]; 3.34 in assay [3]; -0.345 in assay [4]; 1.3 in assay [5]; 1.65 in assay [6]. Moreover, the PBM binding z-score in assay [7] was 0.0626; in assay [8] it was -0.295.

Consider AGTCAAAGTTCCTCTAGGTAACGTAAGATATGCT, for which the PBM binding z-score in assay [1] was -0.0173; in assay [2], 0.433; in assay [3], 0.491; in assay [4], 0.711; in assay [5], 0.183; in assay [6], 1.23. Also, the values for the PBM binding z-score in assay [7] and in assay [8] were -0.0927 and 0.297, respectively.

On to ATCTCTAGGTAAACTTCAGTGAAAGATCGATAGA, for which the PBM binding z-score in assay [1] came to 0.191; in assay [2], 0.307; in assay [3], 0.513; in assay [4], 0.168; in assay [5], 0.222; in assay [6], 0.667. The results for the PBM binding z-score in assay [7] and in assay [8] were 0.466 and 0.34, respectively.
